Reference: the antibiotic and cytotoxicity screens of Wong et al. (2023)
Among all 39,000 compounds or so, about 3,300 (8.5%) were called active. The list comes from a sample in which actives are over-represented; it also holds similar structures and randomly drawn compounds.

Test system: HepG2
Experiment: cytotoxicity call (relative viability < 0.9)
Settings: 10 µM

| SMILES | cytotoxicity call |
| --- | --- |
| CS(=O)(=O)N1C[C@H](O)COC[C@@H]2O[C@@H](CC(=O)NCCc3ccncc3)CC[C@H]21 | inactive |
| C[C@@H]1CN([C@H](C)CO)C(=O)c2cccc(NS(=O)(=O)c3ccccc3)c2O[C@H]1CN(C)S(=O)(=O)c1cccs1 | inactive |
| C[C@H]1CN([C@@H](C)CO)C(=O)c2cccc(NC(=O)Nc3cccc4ccccc34)c2O[C@H]1CN(C)C(=O)NC1CCCCC1 | inactive |
| C[C@H](CO)N1C[C@H](C)[C@H](CN(C)Cc2ccc(C(=O)O)cc2)Oc2c(NC(=O)Nc3ccc(C(F)(F)F)cc3)cccc2C1=O | inactive |
| Cc1noc(C)c1NC(=O)Nc1ccc2c(c1)C(=O)N([C@H](C)CO)C[C@@H](C)[C@@H](CN(C)CC1CCCCC1)OCCCC[C@H](C)O2 | inactive |
| COc1ccc(S(=O)(=O)N(C)C[C@@H]2OCCCC[C@H](C)Oc3ccc(NC(=O)NC4CCCCC4)cc3C(=O)N([C@@H](C)CO)C[C@@H]2C)cc1 | inactive |
| Cc1noc(C)c1NC(=O)N(C)C[C@H]1Oc2ccc(NS(=O)(=O)c3cn(C)cn3)cc2CC(=O)N([C@H](C)CO)C[C@@H]1C | inactive |
| C[C@@H]1CN([C@H](C)CO)S(=O)(=O)c2ccc(-c3cncnc3)cc2O[C@H]1CN(C)C(=O)NC1CCCC1 | inactive |
| CC(=O)N(C)C[C@@H]1Oc2cc(C#CCN(C)C)ccc2S(=O)(=O)N([C@@H](C)CO)C[C@H]1C | inactive |
| Cc1noc(C)c1S(=O)(=O)Nc1ccc2c(c1)C(=O)N([C@H](C)CO)C[C@H](C)[C@@H](CN(C)C(=O)Nc1cccc3ccccc13)OCCCC[C@@H](C)O2 | inactive |
| COc1ccc(S(=O)(=O)Nc2ccc3c(c2)C(=O)N([C@H](C)CO)C[C@H](C)[C@H](CN(C)C(=O)Nc2ccc4c(c2)OCO4)OCCCC[C@H](C)O3)cc1 | inactive |
| O=S(=O)(NCCCCN(C/C=C/c1ccccc1)C/C=C/c1ccccc1)c1cccc2cnccc12 | inactive |
| C[C@@H]1CCCCO[C@@H](CN(C)Cc2ccc(Cl)c(Cl)c2)[C@H](C)CN([C@H](C)CO)C(=O)c2cc(NC(=O)CCC(F)(F)F)ccc2O1 | inactive |
| COC(=O)CCCCCCC(=O)N/N=C/[C@H](O)[C@@H](O)[C@H](O)CO | inactive |
| C[C@@H]1CCCCO[C@H](CN(C)Cc2ccc(Cl)c(Cl)c2)[C@@H](C)CN([C@@H](C)CO)C(=O)c2cc(NS(=O)(=O)c3ccc(Cl)cc3)ccc2O1 | active |
| C[C@@H]1CCCCO[C@H](CN(C)Cc2ccc(C(F)(F)F)cc2)[C@@H](C)CN([C@@H](C)CO)C(=O)c2cc(NC(=O)C3CCCCC3)ccc2O1 | active |
| C[C@@H]1CN([C@H](C)CO)C(=O)c2cccc(NC(=O)Nc3ccc(C(F)(F)F)cc3)c2O[C@H]1CN(C)Cc1ccccc1 | inactive |
| COc1ccc(NC(=O)N(C)C[C@H]2OCCCC[C@H](C)Oc3ccc(NS(=O)(=O)c4ccc(Cl)cc4)cc3C(=O)N([C@@H](C)CO)C[C@@H]2C)cc1 | inactive |
| C[C@@H]1CCCCO[C@@H](CN(C)Cc2ccc(C(=O)O)cc2)[C@H](C)CN([C@H](C)CO)C(=O)c2cc(NC(=O)CCC(F)(F)F)ccc2O1 | active |

| SMILES | cytotoxicity call |
| --- | --- |
| C[C@@H]1CN([C@H](C)CO)C(=O)c2cccc(NC(=O)Nc3ccc(F)cc3)c2O[C@H]1CN(C)Cc1ccc(C(F)(F)F)cc1 | inactive |
| Cc1noc(C)c1S(=O)(=O)Nc1ccc2c(c1)CC(=O)N([C@H](C)CO)C[C@@H](C)[C@@H](CN(C)C(=O)Nc1ccccc1)O2 | inactive |
| CN(C)CCCNC(=O)[C@@H]1c2ccccc2C(=O)N(Cc2cc(C(F)(F)F)cc(C(F)(F)F)c2)[C@H]1c1ccc(CO)cc1 | inactive |
| CCOC(=O)Cn1cnc2ccccc2c1=O | inactive |
| C[C@@H]1CN([C@@H](C)CO)C(=O)c2cc(NS(=O)(=O)c3cn(C)cn3)ccc2O[C@@H](C)CCCCO[C@H]1CN(C)S(=O)(=O)c1cccs1 | inactive |
| Cc1noc(C)c1NC(=O)N(C)C[C@H]1OCCCC[C@@H](C)Oc2ccc(NC(=O)Nc3ccc(C(F)(F)F)cc3)cc2C(=O)N([C@@H](C)CO)C[C@H]1C | inactive |
| COc1ccc(C(=O)C=Cc2ccccc2)cc1 | active |
| COc1ccc(NC(=O)N[C@H]2CC[C@@H](CCNC(=O)CN3CCOCC3)O[C@@H]2CO)cc1 | inactive |
| C[C@H](CO)N1C[C@H](C)[C@H](CN(C)Cc2ccc(C(F)(F)F)cc2)Oc2ccc(NC(=O)CCC(F)(F)F)cc2C1=O | inactive |
| O=C(CN1CCOCC1)N/N=C/c1ccc([N+](=O)[O-])o1 | inactive |
| C[C@@H]1CCCCO[C@H](CN(C)C(=O)Nc2cccc3ccccc23)[C@@H](C)CN([C@H](C)CO)C(=O)c2cc(NC(=O)Nc3cccc4ccccc34)ccc2O1 | inactive |
| C[C@H]1CN([C@@H](C)CO)C(=O)Cc2cc(NC(=O)Nc3ccc(C(F)(F)F)cc3)ccc2O[C@H]1CN(C)C(=O)Nc1ccc(C(F)(F)F)cc1 | active |
| COc1ccc(NC(=O)Nc2cccc3c2O[C@@H](CN(C)Cc2ccc(Oc4ccccc4)cc2)[C@@H](C)CN([C@@H](C)CO)C3=O)cc1 | active |
| C[C@@H]1CCCCO[C@H](CN(C)CC2CCCCC2)[C@H](C)CN([C@H](C)CO)C(=O)c2cc(NC(=O)Nc3cccc4ccccc34)ccc2O1 | active |
| O=c1c(O)c(-c2ccc(O)c(O)c2)oc2c(OC3OC(CO)C(O)C(O)C3O)c(O)cc(O)c12 (configuration not stated) | inactive |
| Cc1ccc(S(=O)(=O)Nc2ccc3c(c2)CC(=O)N([C@@H](C)CO)C[C@@H](C)[C@H](CN(C)S(=O)(=O)c2ccc(F)cc2)O3)cc1 | inactive |
| C[C@@H]1CN([C@H](C)CO)C(=O)c2cccc(NC(=O)c3ccncc3)c2O[C@@H]1CN(C)S(=O)(=O)c1cn(C)cn1 | inactive |
| C[C@H]1CN([C@@H](C)CO)C(=O)Cc2cc(NS(=O)(=O)c3ccc(Cl)cc3)ccc2O[C@@H]1CN(C)C | active |
